Bioassay records: PubChem, National Center for Advancing Translational Sciences (NCATS)
Tau fibril FP – qHTS for Inhibitors of Tau Fibril Formation, Fluorescence Polarization; hit rate 0.39% among 280,000; Microtubule-associated protein tau (Homo sapiens), P10636; AID 1468, 2008; K18 P301L tau heparin fibrillization, Alexa594 FP, 6 h; Potency, µM (top dose mostly 57.7 µM), for the others: at the highest dose activity, negative = inhibition, usual class: inhibitors; also: nearly all actives have a fitted effect of over 55% in size
Target sequence (P10636 561-689 P618L limits assumed): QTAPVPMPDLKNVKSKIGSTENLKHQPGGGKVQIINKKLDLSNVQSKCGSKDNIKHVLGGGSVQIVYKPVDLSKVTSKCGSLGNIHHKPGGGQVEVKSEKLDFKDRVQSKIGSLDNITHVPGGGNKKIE
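Human tau K18 […] P301L fragment, 15 uM unlabeled plus 0.24 uM Alexa 594-labeled tau (final), with compound and 20 uM heparin in 100 mM sodium acetate pH 7; 6 hr at 37 C, then Alexa 594 FP read.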
VDR inhibitor – Inhibitors of the vitamin D receptor (VDR): qHTS | Vitamin D3 receptor (Homo sapiens), P11473 | VDR-SRC2-3 peptide fluorescence polarization, 2 h | Potency, µM, without a hit: max response, negative = inhibition, actives largely listed as inhibitors | hit rate 0.93% among 400,000
Target sequence (P11473 whole entry, looked up): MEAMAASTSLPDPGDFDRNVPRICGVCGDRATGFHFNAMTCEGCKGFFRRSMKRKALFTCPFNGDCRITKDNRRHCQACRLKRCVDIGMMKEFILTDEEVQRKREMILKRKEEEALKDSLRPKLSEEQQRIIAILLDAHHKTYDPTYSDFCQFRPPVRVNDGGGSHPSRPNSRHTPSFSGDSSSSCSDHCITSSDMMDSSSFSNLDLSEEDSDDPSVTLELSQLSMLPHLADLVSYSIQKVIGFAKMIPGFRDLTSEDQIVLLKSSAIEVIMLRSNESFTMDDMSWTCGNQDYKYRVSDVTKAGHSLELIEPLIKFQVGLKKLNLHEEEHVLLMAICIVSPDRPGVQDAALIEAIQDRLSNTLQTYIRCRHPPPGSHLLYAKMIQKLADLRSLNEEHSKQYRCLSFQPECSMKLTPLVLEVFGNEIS
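Measured by FP: displacement of SRC2-3 coactivator peptide from VDR by library compounds, following a two-hour ambient incubation.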
Tau fluor counter – Counterscreen qHTS for Inhibitors of Tau Fibril Formation, Fluorescence Polarization; hit rate 0.93% among 280,000; Potency, µM (series often up to 57.7 µM), inactives show top-dose activity change, negative = decrease; AID 1463, 2008; tau K18 P301L Alexa594 fluorescence, heparin fibrillization; also: nearly all actives have a fitted effect of over 55% in size
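Human K18 P301L tau (15 uM unlabeled plus 0.24 uM Alexa 594-labeled, final) in 100 mM sodium acetate pH 7 was mixed with compound and 20 uM heparin and incubated 6 hr at 37 C.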
PLK1 PBD inh – qHTS for Inhibitors of PLK1-PDB (polo-like kinase 1 - polo-box domain): Primary Screen; Plk1 PBD binding of FITC phosphopeptide, fluorescence polarization; Potency, µM, for inactives: max response, negative = inhibition, hits mostly inhibitors; hit rate 2.8% among 360,000; AID 720504, 2013; also: series mostly up to about 57 µM; nearly all actives have a fitted effect of over 65% in size
Sfp PPTase inh – qHTS Assay for Inhibitors of Bacillus subtilis Sfp phosphopantetheinyl transferase (PPTase); 4'-phosphopantetheinyl transferase ffp (Bacillus subtilis), Q9F4F7; Biochemical Sfp PPTase activity, qHTS; Potency, µM, inactives show largest response in the series, negative = inhibition, most hits filed as inhibitors; hit rate 3.5% among 310,000;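 also: the enzyme is Sfp with the accession as filed and its product quenches rhodamine fluorescence; 0% = enzyme reaction without inhibitor and -100% = no enzyme wells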
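After 15 min at room temperature with compound, 15 nM Sfp received 5 uM rhodamine-CoA plus 12.5 uM BHQ-2-ybbR (50 mM Hepes pH 7.6, 10 mM MgCl2). Rate came from the fluorescence difference over 30 min, ex 525/em 598 nm.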
Tau fibril ThT – qHTS for Inhibitors of Tau Fibril Formation, Thioflavin T Binding. recombinant tau K18 P301L, heparin-induced fibrillization, ThT fluorescence. Potency, µM (titrated, usually from 57.4 µM), for the others: at the top dose activity, negative = inhibition, hits mostly inhibitors. hit rate 2.1% among 270,000. Microtubule-associated protein tau (Homo sapiens), P10636; also: nearly all actives have a fitted effect of over 55% in size
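ThT emission at 510 nm, taken 1 hr after adding 30 uM dye, quantifies aggregates formed when 20 uM heparin acts on human tau K18 P301L for 6 hr at 37 C.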
An asterisk follows results filed as active; ! = not active in a repeat; [ ] = dose if it differs, or a comment. In the library only some 6% were active in any assay of this set; here they are far more common. Calls follow the shape of the dose curve; as a rule, active = well fitted curve in the direction sought with a large enough effect; inconclusive = small, poorly fitted or top-dose-only effect, or another doubt; inactive = no such curve, though single readings can be large; an effect the other way counts as inactive or inconclusive. Unless noted, % is scaled to controls: 0 for no effect and ±100 for the full control effect; potency is read from the fitted curve at half-maximal effect.

For O=C(NC(=S)NNS(=O)(=O)c1ccccc1)c1cccnc1 the results were Tau fibril FP inconclusive, VDR inhibitor 20%, Tau fluor counter -12%, PLK1 PBD inh inconclusive, Sfp PPTase inh 5% and Tau fibril ThT -18%.
`COC(=O)CSc1nc(C(C)C)nc2ccccc12` gave Tau fibril FP -9%, VDR inhibitor -5%, Tau fluor counter -3%, PLK1 PBD inh -4%, Sfp PPTase inh 16% and Tau fibril ThT -12%.
`COC(=O)CSc1nnc(C2COc3ccccc3O2)n1-c1ccccc1` (stereo not drawn) gave Tau fibril FP -1%, VDR inhibitor 8%, Tau fluor counter -5%, PLK1 PBD inh -2%, Sfp PPTase inh 12% and Tau fibril ThT -5%.
Cc1ccc(-c2nc(CNC(=O)Nc3ccccc3)c(C)o2)cc1 was read as Tau fibril FP -7%, VDR inhibitor -3%, Tau fluor counter -16% and Tau fibril ThT -1%.
CCN(c1ccccc1)S(=O)(=O)c1nnc(NC(=O)COc2cccc(C)c2)s1 was read as Tau fibril FP -8%, VDR inhibitor 0%, Tau fluor counter -9% and Tau fibril ThT inconclusive.
For CC1=C(c2ccc(C)c(C)c2)S(=O)(=O)N=C1N1CCC(C(=O)NCCc2ccc(Cl)cc2)CC1 the results were Tau fibril FP -6%, VDR inhibitor -3%, Tau fluor counter -15% and Tau fibril ThT inconclusive.
CCc1ccc(OCC(O)CN2CCC(CN3C(=O)c4cccc5cccc(c45)C3=O)CC2)cc1 (stereo not drawn) was read as Tau fibril FP -5%, VDR inhibitor 12%, Tau fluor counter -16%, PLK1 PBD inh 3%, Sfp PPTase inh 50µM* and Tau fibril ThT inconclusive.
For Cn1nc(C(F)(F)F)c(/C=N/OC(=O)c2ccccc2)c1Sc1ccc(Cl)cc1 the results were Tau fibril FP -6%, VDR inhibitor 89µM*, Tau fluor counter -16%, PLK1 PBD inh -5%, Sfp PPTase inh 3% and Tau fibril ThT -6%.
For CCC(CC)NC(=O)/C=C/c1ccccc1Cl the results were Tau fibril FP -1%, VDR inhibitor 50µM*, Tau fluor counter -2%, PLK1 PBD inh 30µM*, Sfp PPTase inh 6% and Tau fibril ThT -1%.
For NS(=O)(=O)c1ccc(NC(=O)CN2CCCN(S(=O)(=O)c3ccc(F)cc3)CC2)cc1 the results were Tau fibril FP 1%, VDR inhibitor -2%, Tau fluor counter -2%, PLK1 PBD inh -15%, Sfp PPTase inh -2% and Tau fibril ThT 3%.
`Cc1cc(C)c(C(=O)CSC2=NC(N)=C(C#N)C3(CCCCC3)C2C(N)=O)cc1C` (stereo not drawn) gave Tau fibril FP inconclusive, VDR inhibitor 5%, Tau fluor counter inconclusive, PLK1 PBD inh -6%, Sfp PPTase inh -20% and Tau fibril ThT 28µM*.
Screening CC(Cc1n[nH]c(=S)n1N)c1ccccc1 (stereo not drawn) returned VDR inhibitor -6%, PLK1 PBD inh 27µM* and Sfp PPTase inh 56µM*.
`CCOC(=O)C(CC)Sc1nc2c(c(=O)[nH]c(=O)n2C)n1CCc1ccccc1` (stereo not drawn) gave Tau fibril FP -10%, VDR inhibitor -21%, Tau fluor counter -4%, PLK1 PBD inh 24µM*, Sfp PPTase inh inconclusive and Tau fibril ThT -18%.
For O=C(O)c1ccccc1CSc1nnc2c(n1)[nH]c1ccccc12 the results were Tau fibril FP 0%, VDR inhibitor -4%, Tau fluor counter -4%, PLK1 PBD inh inconclusive, Sfp PPTase inh 56µM* and Tau fibril ThT -11%.
For COc1ccc(CNC(=O)Cn2ccc3cc(S(=O)(=O)N4CCCCCC4)ccc32)cc1OC the results were Tau fibril FP 6%, VDR inhibitor 0%, Tau fluor counter -23% and Tau fibril ThT 6%.
Screening CC(C)(C)c1ccc(S(=O)(=O)/C=C\C#N)cc1 returned Tau fibril FP inconclusive, VDR inhibitor 2µM*, Tau fluor counter -16%, Sfp PPTase inh 45µM* and Tau fibril ThT inconclusive.
For Cc1cc(=O)oc2cc(Oc3ccc([N+](=O)[O-])cc3[N+](=O)[O-])ccc12 the results were Tau fibril FP 0%, VDR inhibitor -24%, Tau fluor counter 13µM*[quencher], PLK1 PBD inh -3%, Sfp PPTase inh -5% and Tau fibril ThT inconclusive.
For O=[N+]([O-])c1ccccc1S(=O)(=O)Oc1ccc(C(=S)N2CCOCC2)cc1 the results were Tau fibril FP -2%, VDR inhibitor -1%, Tau fluor counter -15%, PLK1 PBD inh 5.3µM*, Sfp PPTase inh -7% and Tau fibril ThT -6%.
`Cc1cccc(/N=C/c2c(O)cc(C)oc2=O)n1` gave Tau fibril FP 10%, VDR inhibitor 11%, Tau fluor counter 4%, PLK1 PBD inh -5%, Sfp PPTase inh -14% and Tau fibril ThT inconclusive.
Screening COc1ccc(NC(=S)Nc2nc(CC(=O)Nc3ccccc3OC)cs2)cc1 returned Tau fibril FP -8%, VDR inhibitor -9%, Tau fluor counter 13µM*[quencher], PLK1 PBD inh -9%, Sfp PPTase inh -11% and Tau fibril ThT -17%.
O=C(CCCCN1CCCCC1)c1ccccc1 was read as VDR inhibitor -13% and PLK1 PBD inh -20%.
`CCOC(=O)c1cccc(NC(=O)c2ccc3c(Cl)c4c(nc3c2)CCC4)c1` gave Tau fibril FP -12%, VDR inhibitor -16%, Tau fluor counter inconclusive and Tau fibril ThT -15%.
O=C(COc1ccc(Cl)cc1)Nc1nc(-c2ccncc2)cs1 was read as VDR inhibitor inconclusive, PLK1 PBD inh 9.5µM* and Sfp PPTase inh 22µM*.
